Source: PubChem BioAssay AID1347076 (National Center for Advancing Translational Sciences (NCATS), 2019)
Out of some 400,000 compounds screened, about 13,000 (3.2%) were called active. Another 18% or so got no clear call; they are omitted. The list comes from a sample in which actives are over-represented; it also holds similar structures and randomly drawn compounds. Values without a mark were called inactive. Calls come from the whole dose curve; as a rule, active = well fitted cell-killing curve with a large enough effect; inconclusive = small, poorly fitted or top-dose-only effect, or effect the other way; inactive = flat fitted curve, though single readings scatter.

assay: qHTS assay for MDR1-selective chemotherapeutics: Primary screen using the drug-selected MDR subline cells KB-V1; conditions: KB-V1 MDR cells viability, CellTiter-Glo, 72 h; series mostly up to 46.1 µM; activity change, negative = cytotoxicity: at the top concentration; note: nearly all actives have a fitted effect of over 60% in size
Outline: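 Readout: CellTiter-Glo luminescence, 10 min after addition. Cells: KB-V1 MDR subline, 72 h at 37 degrees C with compound. Analysis: corrected, normalized data fitted to concentration-effect curves.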
% is set by controls: 0 for no effect and ±100 for the full control effect; potency is the fitted concentration of half-maximal effect.

| Compound | Potency | activity change, negative = cytotoxicity [%] |
| --- | --- | --- |
| CCC(Oc1ccccc1)C(=O)OCC(=O)Nc1c(C)nn(-c2ccccc2)c1C (centres undefined) | – | 19.3 |
| CCCc1nc2ccccc2c(=O)n1/N=C/c1ccc(O)c(O)c1 | – | -23.5 |
| CCn1c(CSc2ncccn2)nnc1SCC(=O)N1c2ccccc2CC1C (centres undefined) | 11.6 µM (active) | – |
| O=C(CSc1nnc(-c2ccco2)n1-c1ccccc1)NCCc1ccccc1 | – | -20.9 |
| O[C@H]1CN(Cc2cccs2)[C@@H](c2ccc(Cl)cc2)C[C@@H]1n1cc(C2CC2)nn1 | – | -10.1 |
| CCCCNC(=O)c1ccccc1NC(=O)c1ccccc1N(C)S(C)(=O)=O | 23.1 µM (active) | – |
| N#Cc1ccc(C(=O)Nc2nc(-c3cccs3)c(C(=O)C(F)(F)F)s2)cc1 | 13 µM (active) | – |
| O=C1NC(c2cc3c(cc2Cl)OCO3)Oc2ccccc21 (centres undefined) | – | 0.321 |
| Brc1ccccc1C1N=C(c2ccccc2)NO1 (centres undefined) | – | 5.43 |
| CCOC(=O)c1c(C)[nH]c(C(=O)OCC(=O)N2CCCC2=O)c1C | – | 7.52 |
| COc1ccc(CNC(=O)CCCn2nc(C)c([N+](=O)[O-])c2C)cc1 | 25.9 µM (active) | – |
| COc1ccc(S(=O)(=O)Nc2cccnc2)c(Cl)c1Cl | – | -23.8 |
| O=C(Nc1cccc2cccnc12)c1cccc(Cl)c1 | – | 16.8 |
| CCNC(=O)C1(C)CCCN(Cc2noc(-c3ccccc3OC)n2)C1 (centres undefined) | – | -12.7 |
| COC(=O)c1ccc(NC(=O)c2cc(Cl)ccc2OC)cc1 | – | 19.9 |
| CCCC1=Nc2cc(C(=O)NCCN3CCCC3)ccc2Sc2ccccc21 | – | -2.03 |
| CCOC(=O)C1CCN(Cc2nnc(-c3cccc(Br)c3)o2)CC1 | – | -8.01 |
| CCc1ccc(CNC(=O)C2CCCN(c3nc4ccccc4o3)C2)cc1 (centres undefined) | 14.6 µM (active) | – |
| OC[C@@H]1O[C@H](n2cnc3c(SCc4ccccc4)ncnc32)[C@H](O)[C@H]1O | – | 0 |
| CC(=O)Nc1cnc(-c2ccc(O)cc2C)cn1 | – | -0.324 |
| Cc1nc(/N=C(\N)NC(=O)NC2CCCCC2)nc2ccccc12 | 5.17 µM (active) | – |
| O=C(NN=Cc1ccc2c(c1)CCC2)c1ccccc1O | – | -0.911 |
| CCCS(=O)(=O)NC(=O)C1(C)CCN(C(=O)c2sccc2C)C1 (centres undefined) | – | 2.03 |
| CCOc1ccc(-c2n[nH]c(=S)n2/N=C/c2cc3c(cc2[N+](=O)[O-])OCO3)cc1 | – | -20.5 |
| CCOC(=O)N1CCC(N(CCOC)C(=O)Nc2ccc(C)c(C)c2)CC1 | 4.11 µM (active) | – |
| CCNC(=O)C1(C)CCCN(C(=O)c2ccc3ccccc3n2)C1 (centres undefined) | – | 5.07 |
| CCOc1cc(/C=N/NC(=O)c2c(C)nc3ccc(Cl)cn23)ccc1O | – | 18 |

| Compound | Potency | activity change, negative = cytotoxicity [%] |
| --- | --- | --- |
| CCN(CC)S(=O)(=O)c1ccc(OC)c(NC(=O)CCc2c(C)noc2C)c1 | – | -7.82 |
| CCC1(C(=O)c2ccccc2)C(c2cccc([N+](=O)[O-])c2)C1(C(=O)OC)C(=O)OC (centres undefined) | 23.1 µM (active) | – |
| COc1ccc(C(CCNCc2ccccc2F)c2ccc(F)cc2)cc1 (centres undefined) | 14.6 µM (active) | – |
| Cc1ccc(OCC(=O)Nc2ccccc2C(=O)NC2CC2)cc1 | 8.2 µM (active) | – |
| O=C(NCCN1CCOCC1)c1ccc2c(c1)N(Cc1cccc(Cl)c1)C(=O)c1ccccc1S2(=O)=O | – | 29.9 |
| COc1cccc(-c2ccc(SCC(=O)N3CCN(c4ccccc4)CC3)nn2)c1 | 14.6 µM (active) | – |
| CC(=O)Nc1cc(-c2cccc(CO)c2)cn2c(-c3cccc(C(F)(F)F)c3)cnc12 | – | 5.62 |
| CCc1ccc(NC(=O)c2ccc(Cn3cc([N+](=O)[O-])cn3)cc2)cc1 | 4.61 µM (active) | – |
| CCCCOc1ccc(CNC(=O)c2ccc3c(c2)N(C)C(=O)C2CCCCN32)cc1 (centres undefined) | – | 11.8 |
| COc1cc(NC(=O)c2ccccc2NS(=O)(=O)c2ccc(Cl)s2)cc(OC)c1 | 10.3 µM (active) | – |
| O=C(NCC(c1cccs1)N1CCOCC1)c1cc(-c2ccccn2)nc2ccccc12 (centres undefined) | – | -21.1 |
| CCN(C(=O)Nc1cccc2ccccc12)c1ccccc1 | – | -1.11 |
| O=C1c2ccccc2C(=O)N1c1ccc(S(=O)(=O)N2CCOCC2)c2ccccc12 | – | 17.2 |
| Cc1ccc(NC(=O)CSc2cccc3cccnc23)c(C)c1 | – | -30.1 |
| O=C(O)C(=Cc1ccc([N+](=O)[O-])cc1)CCc1ccccc1 | – | 2.87 |
| Cc1ccc(C)n1NC(=O)c1ccc([N+](=O)[O-])cc1 | – | 8.09 |
| CCc1nc2onc(C)c2c(=O)n1CC(=O)O | – | 20.4 |
| COCCN(CCOC)S(=O)(=O)c1ccc(/C(O)=C(\C#N)c2nc3ccccc3[nH]2)cc1 | – | -17.6 |
| CC(C)(C)OC(=O)N(Cc1ccccc1)Cc1ccc(OCc2cccc(NC(=O)c3ccccc3)c2)cc1 | – | -2.42 |
| Cc1cccc(C)c1NC(=O)C(c1cccc(F)c1)N1CCN(C)CC1 (centres undefined) | – | -8.73 |
| COc1cc(OC)c2c(c1)OC(=O)CC2c1cc(OC)c(OC)c(OC)c1 (centres undefined) | – | 6.5 |
| Cc1ccc(OCc2cc(C(=O)N(C)CCc3ccccc3)no2)cc1C | – | -18.2 |
| O=C1CCC(=O)N1CCC(=O)N(C(=O)NC1CCCCC1)C1CCCCC1 | – | -20.2 |
| c1cc(-c2nn[nH]n2)ccc1CN1CCCCC1 | – | -12.7 |
| COC(=O)c1ccc2nc(-c3ccc(Cl)cc3)c(Cc3cccc(F)c3)n2c1 | – | 13.5 |
| NC(=O)CSc1nnc(-c2cccc(S(=O)(=O)N3CCOCC3)c2)o1 | – | -1.06 |
| NS(=O)(=O)c1ccc(NC(=O)C(=O)Nc2ccc3nc4n(c(=O)c3c2)CCCCC4)cc1 | – | 17.5 |
